The first assay deals with CCDC56. In words: pooled miR-30 sensor sort-seq; sequence = guide strand. The following applies: shRNA.
As for TTGCCAGAGCTCGGGCTCGGGC, the sensor-assay potency score (higher = more potent) was -1.79.
Still for that read-out and setting: as for TCATCTAGGAAACGCTCCTGGG, the figure is -1.24.
Sequence TAGCTCATCTAGGAAACGCTCC gave a sensor-assay potency score (higher = more potent) of -0.33.
The same measure, in the same setting: in the case of TTGCTCGGGTGTCAGCTTCTCC it was -1.07; in that of TAAATAGCCAACACCAGGGCCC, 0.333.
The same measure, in the same setting: as for TCGTCTTCTAGCTCATCTAGGA, the figure is -0.614; as for TCGGGTGTCAGCTTCTCCCGAG, -0.206.
The same measure, in the same setting: in the case of TGGGAAATCGAGTAGAAGGTGT it was 0.0738.
Regarding ACCATAAATAGCCAACACCAGG, the sensor-assay potency score (higher = more potent) is -2.43.
Same read-out and setting: in the case of TAGAATCCAGAGGGTCACCAGC it was -1.25.

A further assay concerns the target CCDC72. The assay is described as above. To be noted: shRNA.
For TTCCTCGTCCATCTCCTTGGCC, the sensor-assay potency score (higher = more potent) is -0.547.
Still for that read-out and setting: in the case of TTTGTTTCTGCTTGAAAGCCTT it was -0.585.
Turning to TCTGCTTGAAAGCCTTATCTTC, the sensor-assay potency score (higher = more potent) is -0.819.
The sequence TTCAGTGGCTTCTTCTTGCCAC had a sensor-assay potency score (higher = more potent) of 0.0626.
TTGTTTCTGCTTGAAAGCCTTA registered a sensor-assay potency score (higher = more potent) of -0.0976.
Same read-out and setting: as for TCTTCCTCGTCCATCTCCTTGG, the figure is -0.456; as for TTATCTTCCTCGTCCATCTCCT, 0.315.
The sequence ATCTTCCTCGTCCATCTCCTTG had a sensor-assay potency score (higher = more potent) of -1.81.
On the same count and under the same terms, in the case of TTAAATGTACAACAGCTCCAAG it was -1.04; in that of TTATTCTTAAATGTACAACAGC, -0.855.

For a further assay, the target named is CCDC77. The assay is described as above. The following applies: shRNA.
Turning to TATGCTGTCCTTCACAAGCTTC, the sensor-assay potency score (higher = more potent) is -1.33.
Still for that read-out and setting: as for TAGCTCTTTGATTTTGTTCTGA, the figure is 0.252; as for TTCTTGTCTTCTAGCTCCCTGA, -1.06; as for TAATATATTCACTTTGAGCATG, -0.91.
The same measure, in the same setting: in the case of TTTCTTCTTACACTGCACCCTA it was -0.0389; in that of TTTCGTTTGAGTCTCTAGCGCC, -0.231.
On the same count and under the same terms, as for TTTTTCTCTTGTACTAACTTAT, the figure is -0.944; as for TTTCTTGTCTTCTAGCTCCCTG, -0.0804; as for TTATCTTTTTCAAGCATCCATG, -1.19.
Consider TTTGGTGCTCTCATAGAGCAGT, for which the sensor-assay potency score (higher = more potent) is -0.0472.
The same measure, in the same setting: as for TTGCAAAATACCTTCTTCCTAA, the figure is -0.254; as for TTAATATCTGTCTTAAAGCCTT, -0.792.

The target of the next assay is CCL13. The description is as above. To be noted: shRNA.
TGAAGCAGCAAGTAGATGGGAC yielded a sensor-assay potency score (higher = more potent) of -0.203.
Same read-out and setting: as for ATTCTGGACCCACTTCTCCTTT, the figure is -1.22; as for TGCAAGGAGATCTTCTTACTGC, -0.0125.
The same measure, in the same setting: in the case of TATAATTCTGGACCCACTTCTC it was -0.771; in that of AAGGAGATCTTCTTACTGCTAA, -0.229; in that of ATCTTCTTACTGCTAAATGTGA, -1.06.
Take TAAATGTGAAGCAGCAAGTAGA: the sensor-assay potency score (higher = more potent) was -1.06.
Same read-out and setting: in the case of TTACTTAACACATAGTACATTT it was -1.04.

The record behind these values is the OligoGym collection.
Note: reference of the scale not given here.
